PNC assembly inh = perinucleolar compartment assembly inhibition; PC3M PTB-GFP, PNC prevalence imaging, 16 h; active compounds read low; activity change (PNC), negative = inhibition, % at 10 µM; actives 3.1% (n = 140,000); AID 2417;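 active = readout at or below -70, meaning at least 70% loss of cells showing the perinucleolar compartment, a nuclear body marking cancer cells; inconclusive = readout between -30 and a set limit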;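 also: plate controls were DMSO wells for no effect and camptothecin positive control wells for full effect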
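Read-out is percentage of cells bearing a perinucleolar compartment, from automated 20x imaging of fixed, Hoechst-stained PC3M PTB-GFP cells. Cells were seeded 4 h, then exposed 16 h to compound (23 nl of library stock) in duplicate plates.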
IMPase Li cell = cell-permeable IMPase inhibitors with lithium potentiation; actives 0.35% (n = 210,000); AID 1457; Potency, µM (doses to about 59.4 µM), for the others: top-dose activity, negative = IMPase inhibition, usual class: inhibitors; CHO-M1 cells, IP1 TR-FRET (IP-One), carbachol + lithium;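 also: IP1 builds up when IMPase is blocked and the TR-FRET signal falls; potency is read from the fitted curve at half-maximal effect; plate controls were basal vehicle for no effect and high inhibitor control for full effect; nearly all actives have a fitted effect of over 50% in size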
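IP1 accumulation measured by competitive TR-FRET in lysed CHO-M1 cells after 30 min compound exposure at 37C, with a small lithium addition to potentiate weak responses. Hill-equation AC50 from ratio and donor-channel data.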
ALOX12 inhib = 12-hLO (ALOX12) enzyme inhibition; actives 0.12% (n = 150,000); P18054; purified 12-hLO, xylenol orange hydroperoxide absorbance; AID 1452; Potency, µM (top dose mostly 57.1 µM), for the others: top-dose activity change, negative = inhibition, most hits filed as inhibitors; also: potency is read from the fitted curve at half-maximal effect; nearly all actives have a fitted effect of over 55% in size
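Hydroperoxide formation by human 12-lipoxygenase from 40 uM arachidonic acid was followed colorimetrically via ferric-xylenol orange complex, using the 573/405 nm absorbance ratio. Enzyme concentration was 150 nM, with 30 min reaction at room temperature.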
IMPase inh = cell-permeable inhibitors of inositol monophosphatase (IMPase); P97697; CHO-M1 cells, IP1 accumulation, HTRF TR-FRET ratio; inhibition (IP1 accumulation), % at 46.1 µM; 120,000 tested, under 10 active; active = well fitted curve in the direction sought with a large enough effect in the signal ratio, not every such curve was filed as active; inconclusive = small, poorly fitted or top-dose-only effect, or a change in a side signal; inactive = no such curve, though single readings can be large or run the other way; the % refers to the signal ratio;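 also: cells stimulated with carbachol in lithium chloride buffer; plate controls were DMSO basal wells for no effect and reference inhibitor wells for full effect; higher means more IMPase inhibition seen as more IP1 and lower FRET ratio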
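Seeded CHO-M1 cells were dosed with compound at up to 46 uM, stimulated with carbachol for 30 min, then lysed in IP-One detection reagents. Higher IP1 lowers the TR-FRET signal.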
15-hLO-2 inh = inhibitors of human 15-lipoxygenase 2 (ALOX15B). O15296. purified 15hLO-2, xylenol orange hydroperoxide absorbance. Potency, µM (top dose mostly 57.1 µM), without a hit: at the top dose activity change, negative = inhibition, hits mostly inhibitors. actives 0.56% (n = 110,000). AID 881; also: potency is read from the fitted curve at half-maximal effect; nearly all actives have a fitted effect of over 60% in size
Target sequence (O15296 whole entry, looked up): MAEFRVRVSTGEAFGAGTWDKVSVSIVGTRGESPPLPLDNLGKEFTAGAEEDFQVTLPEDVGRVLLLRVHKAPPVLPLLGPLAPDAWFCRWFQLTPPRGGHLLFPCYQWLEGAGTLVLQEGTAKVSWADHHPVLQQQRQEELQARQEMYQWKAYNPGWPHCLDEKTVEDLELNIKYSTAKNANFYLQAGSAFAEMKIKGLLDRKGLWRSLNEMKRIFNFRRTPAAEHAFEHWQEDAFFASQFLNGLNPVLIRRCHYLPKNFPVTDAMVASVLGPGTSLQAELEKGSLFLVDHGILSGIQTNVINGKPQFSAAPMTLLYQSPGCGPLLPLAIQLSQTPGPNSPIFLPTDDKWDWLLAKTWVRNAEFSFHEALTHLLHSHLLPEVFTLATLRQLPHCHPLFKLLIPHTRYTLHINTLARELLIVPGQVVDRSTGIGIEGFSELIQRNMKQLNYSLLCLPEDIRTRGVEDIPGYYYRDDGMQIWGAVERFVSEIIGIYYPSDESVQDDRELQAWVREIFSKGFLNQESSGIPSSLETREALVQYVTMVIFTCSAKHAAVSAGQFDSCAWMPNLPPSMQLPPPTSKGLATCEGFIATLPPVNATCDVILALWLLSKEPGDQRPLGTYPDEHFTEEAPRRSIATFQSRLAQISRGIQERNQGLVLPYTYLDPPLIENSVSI
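Purified human 15hLO-2 (50 nM) preincubated 15 min with compound, then 45 uM arachidonic acid for 90 min at RT in 25 mM Hepes pH 7.5, 0.01% Triton X-100. Hydroperoxide detected by Fe-xylenol orange; 573/405 nm absorbance ratio.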
The depositor's hits bear a star; ? = inconclusive; . = no result given; ! = a repeat was not active; [ ] = dose if it differs, or a comment. This excerpt belongs to a sample that is enriched for hits. Unless noted, calls follow the shape of the dose curve; as a rule, active = well fitted curve in the direction sought with a large enough effect; inconclusive = small, poorly fitted or top-dose-only effect, or another doubt; inactive = no such curve, though single readings can be large; an effect the other way counts as inactive or inconclusive. Unless noted, % is scaled to controls: 0 for no effect and ±100 for the full control effect.

SMILES	PNC assembly inh	IMPase Li cell	ALOX12 inhib	IMPase inh	15-hLO-2 inh
CCn1cc(C(=O)N2CCCCC2)c2ccccc21	.	5%	.	.	.
Nc1c2c(nc3sc4c(c13)CCCCC4)CCCC2	-113*	16%	3%	.	.
O=C1CN(C(=O)CN2CCCCC2)C(c2ccccc2)c2cc(Br)ccc2N1 (stereo unspecified)	-92*	55%[38.3 µM]	-4%	0	5%
Cc1ccc(-c2nc3ccc(C)cn3c2CC(=O)N(C)C)cc1	.	3%	0%	.	-5%
CCn1cnc2c(Nc3cccc(Cl)c3)nc(N[C@@H]3CCCC[C@H]3N)nc21	.	.	-12%	6	45%
O=C(O)c1cc[c]([Hg][S]c2ncnc3nc[nH]c23)cc1	.	8%	?	.	2.5µM*
N#CC(C#N)=Cc1ccc(O)c(O)c1	.	35%	?	?	13µM*
CCOC(=O)c1ccc(NC(=O)C2C3C=CC(O3)C2C(=O)O)cc1 (stereo unspecified)	-91*	-16%[38.3 µM]	-2%	0	-24%
CSC([N-]/N=C/c1cccc(C)n1)=[S]=[Cu].CS[C@H]([S-])[N-]/N=C/c1cccc(C)n1	.	.	?	.	3.2µM*
Fc1ccccc1CNC1CN2CCC1CC2 (stereo unspecified)	.	26%	.	.	.
COC(=O)[C@H](N)CCCN=C(N)N[N+](=O)[O-]	.	.	-1%	6	11%
N[C@@H]1CCc2cc(O)c(O)cc2C1	.	.	1%	9	?
COc1cccc(CN2CCCCC2c2cccnc2)c1 (stereo unspecified)	-83*	-1%[38.3 µM]	-4%	3	4%
COC(=O)C[C@]1(C(=O)OC)CN(C#N)N(c2ccc(Cl)cc2)C12c1ccccc1-c1ccccc12	-100*	11%	-4%	7	.
C=CCN1CCc2cccc3c2[C@@H]1Cc1ccc(O)c(O)c1-3	.	.	-17%	-1	6.3µM*
CCCC(C)C1C(C#N)=C(N)Oc2c1c(=O)oc1ccccc21 (stereo unspecified)	13	20%[38.3 µM]	-5%	11	0%
NC[C@H](O)c1cc(O)c(O)cc1F	.	.	2%	2	-6%
CC1=C(C(=O)OC(C)C)[C@]2(C(=O)N(CC(N)=O)c3ccccc32)C(C#N)=C(N)O1	-100*	-1%	-4%	-4	.
CC1CCN(C(=O)c2ccc(N3CC4CC(C3)c3cccc(=O)n3C4)c([N+](=O)[O-])c2)CC1 (stereo unspecified)	1	8%	0%	3	.
O=c1ccc2cc(O[C@H]3O[C@@H](CO)[C@@H](O)[C@@H](O)[C@@H]3O)c(O)cc2o1	.	-13%	-2%[25.6 µM]	-2[20.6 µM]	1%[25.6 µM]
C[N+]1(C)CCO[C@@](O)(c2ccc(-c3ccc([C@]4(O)C[N+](C)(C)CCO4)cc3)cc2)C1	.	.	-5%	1	-5%
C/C(=N/OC(=O)N(C)C)c1ncc(C(F)(F)F)cc1N1CCOCC1	-84*	24%[38.3 µM]	-6%	6	17%
CC1CCCN(C(=O)c2ccc(N3CC4CC(C3)c3cccc(=O)n3C4)c([N+](=O)[O-])c2)C1 (stereo unspecified)	-116*	-1%	-2%	.	.
CCCCN(Cc1ccccc1)C1CCN(CCc2ccccc2)CC1	110	2%	-10%	.	.
CC(C)(O)[C@H]1[C@H]2OC(=O)[C@@H]1[C@]1(O)C[C@H]3O[C@]34C(=O)O[C@H]2[C@]14C (tested in a mixture with another compound)	.	.	5%	-1	-6%
SMILES	PNC assembly inh	IMPase Li cell	ALOX12 inhib	IMPase inh	15-hLO-2 inh
Cc1[nH]c2ccccc2c1/C=N/O	-86*	-12%[38.3 µM]	-7%	8	-1%
CCN(CC)C(=O)c1ccc(N2C(=O)C3CC=C(Cl)CC3C2=O)cc1 (stereo unspecified)	-86*	12%[38.3 µM]	-3%	7	1%
C/C(Cl)=C/CC1(CN2CCCC2=O)C(=O)NC(=O)NC1=O	-122*	.	2%	11	-4%
CC1CCCN(C(=O)CN2C3CCC2CC(O)(c2ccc(F)cc2)C3)C1 (stereo unspecified)	.	24%	.	.	.
C=CCN1C[C@@H](C)N([C@H](c2ccc(C(=O)N(CC)CC)cc2)c2cccc(OC)c2)C[C@H]1C	.	.	-3%	13	17%
C[C@@H]1O[C@@H](O[C@H]2C[C@@H](O)[C@]3(CO)[C@H]4[C@H](O)C[C@]5(C)[C@@H](C6=CC(=O)OC6)CC[C@]5(O)[C@@H]4CC[C@]3(O)C2)[C@H](O)[C@H](O)[C@H]1O	-115*	.	3%	.	.
N[C@H](Cn1ccc(=O)[nH]c1=O)C(=O)O	.	.	-6%	-1	3%
O=C1CN=C(c2ccccc2)c2cc(Br)ccc2N1Cc1cc(=O)n2ccccc2n1	-88*	10%	-2%	.	.
C[C@H]1O[C@@H](O[C@H]2[C@@H](O)C[C@H](O[C@H]3[C@@H](O)C[C@H](O[C@H]4CC[C@@]5(C)[C@H](CC[C@@H]6[C@@H]5CC[C@]5(C)[C@@H](C7=CC(=O)OC7)CC[C@]65O)C4)O[C@@H]3C)O[C@@H]2C)C[C@H](O)[C@@H]1O	-82*	-4%	-1%	.	.
Cn1c(=O)cc(OCCCC(=O)N2CCC3(CC2)OCCO3)c2ccccc21	?	-22%[38.3 µM]	-3%	?	4%
C=CCc1cc(C=C2C(=O)N(C)C(=O)N(C)C2=O)cc(OCC)c1OCc1ccccc1	-114*	-6%	-5%	.	.
Nc1ccccc1O.O.O=C(O)[C@H]1[O][Sb][O][C@H]1C(=O)O	.	7%	-5%[11.4 µM]	.	-22%[11.4 µM]
C=C(C)[C@H]1Cc2c(ccc3c2O[C@H]2COc4cc(OC)c(OC)cc4[C@@H]2C3=O)O1	.	.	-6%	13	-5%
COC(=O)c1ccccc1N=Cc1c(O)[nH]c(=S)[nH]c1=O	.	11µM*	.	.	.
Cc1cc(OC(=O)CCCNC(=O)OC(C)(C)C)c2c3c(c(=O)oc2c1)CCC3	-10	16%[38.3 µM]	-2%	4	2%

Screens as filed in PubChem BioAssay.
